Compounds with a hit are over-represented: about 12% of the library has one in this group of screens.
G9a block = G9a (human) methyltransferase inhibition. G9a H3K9 monomethylation, AlphaScreen, 2 h. Potency, µM (titrated, usually from 102 µM), most hits filed as inhibitors. 8.8% of 350,000 active; note: nearly all actives have a fitted effect of over 75% in size
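Signal arises when biotinylated H3K9 peptide, once monomethylated, bridges streptavidin donor and antibody-captured acceptor beads. Enzyme at 20 nM was preincubated 15 min with test compounds; peptide 500 nM and SAM 20 uM then reacted for 2 h.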
BAZ2B inh = BAZ2B (human) inhibition; AlphaScreen BAZ2B-H3K14Ac peptide displacement; Potency, µM (top dose mostly 114 µM), usual class: inhibitors; AID 504333; 4.4% of 360,000 active; note: nearly all actives have a fitted effect of over 60% in size
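Compounds, titrated to a top concentration of 110 uM, were incubated 30 min at room temperature with preformed BAZ2B/acetyl-K14 H3 peptide complex (50 nM each). Proximity signal was measured by AlphaScreen after 20 min with beads.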
JMJD2A Tudor inh = inhibitors of human JMJD2A Tudor domain; AlphaScreen JMJD2A-Tudor / H3K4me3 peptide binding; O75164; Potency, µM (series often up to 114 µM), actives largely listed as inhibitors; 4.4% of 390,000 active; note: nearly all actives have a fitted effect of over 50% in size
Target sequence (O75164 whole entry, looked up, the tested form may be a part): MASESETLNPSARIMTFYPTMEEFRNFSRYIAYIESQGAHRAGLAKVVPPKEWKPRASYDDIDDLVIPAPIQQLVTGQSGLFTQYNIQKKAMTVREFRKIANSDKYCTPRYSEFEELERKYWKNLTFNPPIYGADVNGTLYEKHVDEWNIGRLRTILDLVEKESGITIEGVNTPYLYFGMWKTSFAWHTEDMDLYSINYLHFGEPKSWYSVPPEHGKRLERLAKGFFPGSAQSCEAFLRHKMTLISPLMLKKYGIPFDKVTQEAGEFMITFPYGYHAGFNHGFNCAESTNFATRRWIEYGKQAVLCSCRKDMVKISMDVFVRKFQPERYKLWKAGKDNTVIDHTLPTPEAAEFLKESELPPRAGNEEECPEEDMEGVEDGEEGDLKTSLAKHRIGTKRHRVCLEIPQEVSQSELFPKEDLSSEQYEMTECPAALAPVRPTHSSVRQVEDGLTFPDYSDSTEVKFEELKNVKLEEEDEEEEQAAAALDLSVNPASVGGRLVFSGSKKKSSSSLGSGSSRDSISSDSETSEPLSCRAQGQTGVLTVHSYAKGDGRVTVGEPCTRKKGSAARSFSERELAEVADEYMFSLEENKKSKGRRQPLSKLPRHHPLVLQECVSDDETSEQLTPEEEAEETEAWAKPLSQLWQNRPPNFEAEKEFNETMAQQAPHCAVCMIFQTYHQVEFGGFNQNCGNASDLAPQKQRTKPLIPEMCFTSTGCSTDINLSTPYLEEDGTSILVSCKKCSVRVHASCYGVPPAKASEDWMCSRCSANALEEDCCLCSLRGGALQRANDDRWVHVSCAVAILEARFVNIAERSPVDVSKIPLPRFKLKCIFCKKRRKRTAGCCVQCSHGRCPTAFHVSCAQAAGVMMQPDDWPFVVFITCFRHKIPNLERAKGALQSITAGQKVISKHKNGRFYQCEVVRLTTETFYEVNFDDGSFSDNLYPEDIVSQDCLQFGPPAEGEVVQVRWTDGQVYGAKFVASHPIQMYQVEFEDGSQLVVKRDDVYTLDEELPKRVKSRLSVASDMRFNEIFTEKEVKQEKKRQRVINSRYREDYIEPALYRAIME
TDP1 block = blocks human tyrosyl-DNA phosphodiesterase 1; Q9NUW8; recombinant TDP1, AlphaScreen DNA substrate cleavage; Potency, µM (doses to about 130 µM), hits mostly inhibitors; 0.28% of 350,000 active; AID 485290; note: nearly all actives have a fitted effect of over 40% in size
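E. coli-derived human Tdp1, 1 nM final. Cpd preinc 15 min RT; substrate 15 nM final, 5 min RT; AS bead mix 10 ug/ml final, 10 min RT. Signal loss = tyrosine-FITC cleavage. No-enzyme wells = max signal.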
HP1b chromo inh = HP1-beta chromodomain-methylated histone interaction inhibition | AlphaScreen HP1-beta / biotin-H3K9me3 peptide binding | P83916 | 0.56% of 390,000 active | Potency, µM (titrated, usually from 114 µM), most hits filed as inhibitors; note: nearly all actives have a fitted effect of over 70% in size
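Compound inhibition of the preformed complex between 50 nM HP1-beta and 50 nM biotinylated H3K9me3 peptide was read by AlphaScreen. Buffer was PBS pH 7.4 with 0.01% Tween-20. Incubations ran 30 min at room temperature, with 10 ug/mL donor/acceptor beads.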
Sfp inh = Sfp phosphopantetheinyl transferase inhibition. Q9F4F7. Biochemical Sfp PPTase activity, qHTS. Potency, µM, usual class: inhibitors. 3.5% of 310,000 active. AID 1490;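 note: the enzyme is Sfp with the accession as filed and its product quenches rhodamine fluorescence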
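Step 1, compound plus 15 nM Sfp-PPTase, 15 min, room temperature. Step 2, add rhodamine-CoA (5 uM) and BHQ-2-YbbR (12.5 uM). Step 3, read 525/598 nm fluorescence at 0 and 30 min.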
A number is an active result; [ ] = dose if it differs, or a comment. Calls come from the whole dose curve; as a rule, active = well fitted curve in the direction sought with a large enough effect; inconclusive = small, poorly fitted or top-dose-only effect, or another doubt; inactive = no such curve, though single readings can be large; an effect the other way counts as inactive or inconclusive.

For O=C1CCCN1CCCNC(=S)Nc1ccc(Nc2ccccc2)cc1 the results were BAZ2B inh inconclusive, JMJD2A Tudor inh inactive, HP1b chromo inh inactive and Sfp inh 56µM.
O=C(Nc1ccc2nc(-c3cccs3)[nH]c2c1)c1ccco1 was read as G9a block inconclusive, BAZ2B inh inactive, JMJD2A Tudor inh inactive, TDP1 block inactive, HP1b chromo inh inactive and Sfp inh inactive.
O=C1NC(c2cccc(Br)c2)=N/C1=C\c1ccco1 was read as G9a block inconclusive, BAZ2B inh inconclusive, JMJD2A Tudor inh inconclusive, TDP1 block inactive, HP1b chromo inh inactive and Sfp inh inconclusive.
COc1ccccc1C(OC(=O)c1cccs1)C(=O)NCc1ccco1 (centres undefined) was read as G9a block 45µM, BAZ2B inh inconclusive, JMJD2A Tudor inh inactive, TDP1 block inactive, HP1b chromo inh inactive and Sfp inh 50µM.
Screening CC1CCCCC1NC(=O)CN1CCC(NC(=O)c2cccc(F)c2)CC1 (centres undefined) returned G9a block inactive, BAZ2B inh inactive, JMJD2A Tudor inh inactive, TDP1 block inactive, HP1b chromo inh inactive and Sfp inh inactive.
For O=C(NNC(=S)Nc1ccccc1)C1CC1 the results were G9a block inactive, BAZ2B inh inactive, JMJD2A Tudor inh inactive, TDP1 block inactive, HP1b chromo inh inactive and Sfp inh inactive.
For CS(=O)(=O)c1ccc(Cl)c(NC(=O)Cc2ccccc2F)c1 the results were G9a block inactive, BAZ2B inh inactive, JMJD2A Tudor inh 22µM, HP1b chromo inh inactive and Sfp inh inactive.
Screening CCc1ccc(CCN2C(=O)c3ccccc3C2=O)nc1 returned BAZ2B inh inactive, JMJD2A Tudor inh inactive, TDP1 block inactive, HP1b chromo inh inactive and Sfp inh inactive.
COc1ccc(-c2csc3ncnc(N4CCN(c5ccccc5[N+](=O)[O-])CC4)c23)cc1 was read as G9a block 14µM, BAZ2B inh inconclusive, JMJD2A Tudor inh inconclusive, TDP1 block inactive, HP1b chromo inh inconclusive and Sfp inh inactive.
For CC1CCN(S(=O)(=O)c2ccc(C(=O)N3CCOCC3)cc2)CC1 the results were G9a block inactive, BAZ2B inh inactive, JMJD2A Tudor inh inactive, TDP1 block inactive, HP1b chromo inh inactive and Sfp inh inactive.
`Cc1ccc[n+](-c2nc([O-])sc2C=O)c1` gave G9a block inconclusive, BAZ2B inh inconclusive, JMJD2A Tudor inh inactive[11.4 µM], TDP1 block 28µM, HP1b chromo inh inactive and Sfp inh inactive.
FC(F)(F)c1ccccc1NC(=S)Nc1ccccc1 was read as G9a block 50µM, BAZ2B inh inactive, JMJD2A Tudor inh inactive, HP1b chromo inh inactive and Sfp inh inactive.
Screening Cc1cnc(NC2=NCCC2)s1 returned G9a block 11.2µM, BAZ2B inh inactive, JMJD2A Tudor inh inconclusive, TDP1 block inactive, HP1b chromo inh inactive and Sfp inh inactive.
`COc1cc(/C=C2\SC(c3ccccc3)=NC2=O)cc(Cl)c1O` gave G9a block inactive, BAZ2B inh 35.5µM, JMJD2A Tudor inh 6.31µM, TDP1 block inactive, HP1b chromo inh 12.6µM and Sfp inh 7.94µM.
For O=C(O)c1cccc(Cn2c(Cl)c(/C=N/NC(=O)c3cc4ccccc4cc3O)sc2=O)c1 the results were G9a block 10µM, BAZ2B inh 25µM, JMJD2A Tudor inh 79µM, HP1b chromo inh inconclusive and Sfp inh inconclusive.
Screening OC(COCC1COc2ccccc2O1)CN1CCc2ccccc2C1 (centres undefined) returned G9a block inactive, BAZ2B inh inactive, JMJD2A Tudor inh inactive, TDP1 block inactive, HP1b chromo inh inactive and Sfp inh inactive.
For CCCCN(CCO)CCCC the results were G9a block inactive[0.501 µM], BAZ2B inh inactive, JMJD2A Tudor inh inactive, TDP1 block inactive and HP1b chromo inh inactive.
For CC(=O)OCC(NC(=O)C(C)NC(=O)OC(C)(C)C)C1OC(n2cc(F)c(=O)[nH]c2=O)C(OC(C)=O)C1OC(C)=O (centres undefined) the results were JMJD2A Tudor inh inactive, TDP1 block inactive, HP1b chromo inh inactive and Sfp inh inactive.
`O=C(O)/C=C\C(=O)Nc1ccc(Oc2ccccc2)cc1` gave G9a block inconclusive, BAZ2B inh inactive, JMJD2A Tudor inh inactive, TDP1 block inactive, HP1b chromo inh inactive and Sfp inh inactive.
`Oc1c(Br)cc(Br)c2cccnc12` gave G9a block inactive[2.33 µM], JMJD2A Tudor inh 40µM, TDP1 block inactive, HP1b chromo inh inactive and Sfp inh inactive.
For CCOC(=O)c1n[nH]c2ccccc12 the results were G9a block inactive, BAZ2B inh inactive, JMJD2A Tudor inh inactive, TDP1 block inactive, HP1b chromo inh inactive and Sfp inh inactive.
Screening Cc1cc(S(=O)(=O)Nc2nc(CN3CCOCC3)nc3sc4c(c23)CCCC4)ccc1F returned G9a block inconclusive, BAZ2B inh inactive, JMJD2A Tudor inh inactive, TDP1 block inactive, HP1b chromo inh inactive and Sfp inh inactive.
For COc1cc(C(C)=O)ccc1OCCN1CCC(Cc2ccccc2)CC1 the results were G9a block inconclusive, BAZ2B inh 31.6µM, JMJD2A Tudor inh 1.58µM, TDP1 block inactive, HP1b chromo inh 44.7µM and Sfp inh inactive.
O=C(Nc1cccc(S(=O)(=O)NC2=NCCCCC2)c1)c1cc(-c2ccco2)nc2ccccc12 was read as G9a block inconclusive, BAZ2B inh inconclusive, JMJD2A Tudor inh inactive, HP1b chromo inh inconclusive and Sfp inh 5.01µM.
Screening COc1ccc(N2CCN(c3oc(COc4ccc(Cl)cc4)nc3C#N)CC2)cc1 returned G9a block inconclusive, BAZ2B inh 3.5µM, JMJD2A Tudor inh inconclusive, TDP1 block inactive, HP1b chromo inh inconclusive and Sfp inh inactive.
Screening COC(=O)c1ccccc1NC(=O)c1ccc(F)cc1F returned JMJD2A Tudor inh inactive and TDP1 block inactive.
For COCCCn1c(=N)c(C(=O)NCC2CCCO2)cc2c(=O)n3cc(C)ccc3nc21 (centres undefined) the results were G9a block inactive, BAZ2B inh inactive, JMJD2A Tudor inh inactive and HP1b chromo inh inactive.
Screening CCOc1ccc(C(=O)N/N=C(\c2ccccc2)c2ccccn2)cc1 returned G9a block inactive, BAZ2B inh 79.4µM, JMJD2A Tudor inh inactive, TDP1 block inactive, HP1b chromo inh inactive and Sfp inh inactive.
COCCn1c(C)cc(O)c(C(c2ccccc2Cl)N2CCN(c3ccccc3)CC2)c1=O (centres undefined) was read as G9a block inactive, BAZ2B inh inactive, JMJD2A Tudor inh inactive, TDP1 block inactive and HP1b chromo inh inactive.
Screening N#Cc1ncc(Cc2ccccc2)nc1C#N returned G9a block 50.1µM, BAZ2B inh inconclusive, JMJD2A Tudor inh inactive, HP1b chromo inh inactive and Sfp inh inactive.
For Fc1ccc(NCc2nc3ccccc3n2CCOc2ccccc2Cl)cc1 the results were G9a block inactive, BAZ2B inh inactive, JMJD2A Tudor inh inactive, TDP1 block inactive and HP1b chromo inh inactive.

Source: PubChem BioAssay
